# HT1080 IDH1KD tx: toxicity to HT-1080 IDH1 knockdown cells (counter line); HT-1080 IDH1 knockdown viability, ATP luminescence, 48 h; Potency, µM (top dose mostly 46.1 µM), inactives show top-dose activity, negative = toxicity, actives largely listed as cytotoxic; 360,000 tested, 2% active; AID 686971;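 note: 0% = DMSO wells and -100% = cell-free medium wells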
#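 % activity derives from luminescence (CellTiter-Glo), normalised to DMSO and no-cell wells. HT-1080-IDH1KD cells, 750/well, had 48 h compound exposure at 37 °C.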
# DT40 TDP1 CPT: DT40-hTDP1 cell growth loss with CPT; 420,000 tested, 12% active; Potency, µM (doses to about 46.2 µM), inactives show top-dose activity change, negative = growth inhibition, hits mostly inhibitors; chicken DT40 Tdp1-/-;hTDP1 cells + 20 nM CPT, ATP luminescence, 48 h; note: nearly all actives have a fitted effect of over 55% in size
#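 Chicken DT40 Tdp1-/- cells complemented with human TDP1, 400 cells/well, exposed to compounds plus 20 nM camptothecin for at least 48 h at 37 C; viability read as ATP content by CellTiter-Glo luminescence.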
# TDP1 cell noCPT: qHTS for Inhibitors of human tyrosyl-DNA phosphodiesterase 1 (TDP1): qHTS in cells in absence of CPT | 420,000 tested, 15% active | DT40 Tdp1-/- hTDP1 cells, no CPT, ATP luminescence, 48 h | AID 686978, 2013 | Potency, µM (top dose mostly 46.2 µM), for the others: at the highest dose activity change, negative = growth inhibition, actives largely listed as inhibitors; note: nearly all actives have a fitted effect of over 55% in size
#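 Camptothecin absent (DMSO only). Human TDP1-complemented DT40 knockout cells, 400 cells/well, 37 °C for minimum 48 hr; ATP measured via CellTiter-Glo, 30 min dark incubation, luminescence.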
# KB-3-1 cytotox: kills parental KB-3-1 adenocarcinoma cells; 400,000 tested, 1.4% active; KB-3-1 viability, CellTiter-Glo ATP luminescence, 72 h; Potency, µM (top dose mostly 46.1 µM), hits mostly cytotoxic; note: nearly all actives have a fitted effect of over 60% in size
#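 Using CellTiter-Glo luminescence, growth of non-resistant KB-3-1 adenocarcinoma cells is assessed 72 h after pin-tool compound addition at 37 °C. Normalized responses across the concentration series yield fitted curves.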
# KB-V1 MDR tox: kills drug-selected multidrug resistant KB-V1 cells; KB-V1 MDR cells viability, CellTiter-Glo, 72 h; Potency, µM (highest dose often 46.1 µM), usual class: cytotoxic; 400,000 tested, 3.4% active; AID 1347076; note: nearly all actives have a fitted effect of over 60% in size
#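 Potencies derive from concentration-effect curves fitted to normalized luminescence (CellTiter-Glo) of KB-V1 cells treated for 72 h at 37 degrees C in phenol-red-free DMEM containing 10% FBS.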
# HT1080-NT tox: kills 2HG-producing HT-1080-NT fibrosarcoma cells; HT-1080-NT fibrosarcoma viability, CellTiter-Glo ATP luminescence, 48 h; Potency, µM (doses to about 46.1 µM), inactives show at the top dose activity, negative = less viability, most hits filed as cytotoxic; 360,000 tested, 1.6% active; AID 686970;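 note: NT is the 2HG producing partner of a matched IDH1 knockdown line; 0% = DMSO-treated cells and -100% = media-only wells without cells; nearly all actives have a fitted effect of over 55% in size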
#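 Viability by CellTiter-Glo luminescence after 48 h compound exposure at 37C of HT-1080-NT cells (750/well, RPMI, 5% FBS). % activity scaled between DMSO wells and medium-only wells, then curve-fitted and categorized by curve class.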
# * hit, by the source's call; i = inactive; u = inconclusive; x = no result given; [ ] = another dose, or the depositor's remark. The list is not random: actives were taken first. Their share in the collection is about 19%. Calls come from the whole dose curve; as a rule, active = well fitted curve in the direction sought with a large enough effect; inconclusive = small, poorly fitted or top-dose-only effect, or another doubt; inactive = no such curve, though single readings can be large; an effect the other way counts as inactive or inconclusive. Unless noted, % is set by controls: 0 for no effect and ±100 for the full control effect; potency is the fitted concentration of half-maximal effect.
SMILES,HT1080 IDH1KD tx,DT40 TDP1 CPT,TDP1 cell noCPT,KB-3-1 cytotox,KB-V1 MDR tox,HT1080-NT tox
COc1ccc(-c2cn3cc(C(F)(F)F)cc(Cl)c3n2)cc1,u,u,18µM*,u,u,u
CCN(CC)S(=O)(=O)c1cc(NC(=O)CN2CCN(c3ccccn3)CC2)ccc1C,8%,13µM*,23µM*,i,i,1%
Clc1ccc2c(NCc3ccccc3)ccnc2c1,-26%,u,10µM*,u,u,u
COc1ccc(C(=O)NCCc2sc(-c3cccc(F)c3)nc2C)cc1,x,23µM*,16µM*,i,i,x
COc1ccc(C(=O)CC(=O)Nc2ccc([N+](=O)[O-])cc2)cc1,u,16µM*,u,i,i,u
Cc1cc(NCc2ccccn2)n2ncc(-c3ccccc3)c2n1,u,0.16µM*,0.15µM*,i,u,-25%
CN1CCc2nc(NC(=O)COc3ccc(C#N)cc3)sc2C1,13%,u,u,i,i,-4%
CCc1nnc(NC(=O)CSc2ccc(-c3nc4ccc(C)cc4[nH]3)cn2)s1,4%,u,u,i,7.3µM*,-1%
CN(C)c1ccc(NC(=O)Nc2ccc3snnc3c2)cc1,8%,-1%,-15%,i,i,12%
COc1ccccc1Nc1nnc(SCC(=O)NC2CC2)s1,-1%,11%,-16%,i,i,-5%
CC(C)OC(=O)N(C)C[C@@H]1OCc2cnnn2CCCC(=O)N([C@H](C)CO)C[C@H]1C,2%,3%,-1%,i,u,2%
Cc1ccc(CN(C(=O)COc2ccc(Br)cc2)c2ccccn2)o1,x,u,16µM*,i,u,x
Cc1cc(C)c(NC(=O)CSc2cn(CC(=O)N3CCOCC3)c3ccccc23)c(C)c1,x,-10%,-27%,x,x,x
C#CCOc1ccc(C2C3=C(COC3=O)Nc3cc4c(cc32)OCO4)cc1OC (configuration not stated),0.092µM*,0.82µM*,1µM*,u,4.6µM*,0.046µM*
c1csc(-c2ccc(N3CCOCC3)nn2)c1,u,u,8.2µM*,u,u,u
CCOc1ccc(OCCOC(=O)CN(C)S(=O)(=O)c2ccc(NC(C)=O)cc2)cc1,5%,-3%,0%,i,i,8%
Cn1c(=O)n(C)c2cc(N3CCCCC3)c(NC(=O)c3ccc(C(C)(C)C)cc3)cc21,x,u,u,i,u,x
COc1cccc(Cn2c(=O)c(-c3ccc(F)cc3)nc3cnc(N(C)C)nc32)c1,x,3%,9%,x,x,x
COc1ccccc1-n1nnnc1SCC(=O)Nc1ccccn1,7%,5%,1%,i,16µM*,6%
Cc1ccc(Cn2c(C(=O)O)c(CNCc3ccc(OC(C)C)cc3)c3ccc(C)cc32)cc1,x,16µM*,u,u,i,x
COc1ccccc1OCC(=O)c1[nH]c(C)c(C(C)=O)c1C,u,15µM*,12µM*,i,i,-14%
O=C(NCc1ccco1)c1ccc(COc2cc(Cl)ccc2Cl)cc1,-16%,u,u,i,i,-26%
O=c1c2c(nc3c(-c4ccc(Cl)cc4)c[nH]n13)CCC2,u,2.3µM*,4.6µM*,u,4.6µM*,-21%
CC(C)(C)C1(O)CCN2CC3c4ccccc4CCc4cccc(c43)C2C1 (configuration not stated),x,17µM*,24µM*,x,x,x
O=S(=O)(Nc1cnc2ccccc2c1)N1CCCCCC1,-15%,21µM*,13µM*,i,i,-15%
SMILES,HT1080 IDH1KD tx,DT40 TDP1 CPT,TDP1 cell noCPT,KB-3-1 cytotox,KB-V1 MDR tox,HT1080-NT tox
CN(C)S(=O)(=O)c1cccc(-c2nn(-c3ccccc3)cc2/C=C(/C#N)C(=O)NCc2ccco2)c1,-6%,18µM*,u,i,i,u
O=C(O)c1ccc(N2C(=O)c3[nH]nc(-c4ccccc4)c3C2c2cccc(F)c2)cc1 (configuration not stated),x,-12%,-5%,i,i,x
O=C(/C=C/c1ccc(Cl)cc1Cl)NC(=S)Nc1ccc(CN2CCOCC2)cc1,-23%,16µM*,13µM*,i,u,-1%
CCCC1=C(C(=O)OCC)C(c2ccc(F)cc2)n2ncnc2N1 (configuration not stated),3%,u,u,i,i,5%
COc1ccc(CCN(C)C(=O)c2c(C)noc2C)cc1OC,-4%,-14%,12%,i,i,4%
CCOc1ccc(S(=O)(=O)N2CCN(C(=O)c3cc4ccccc4o3)CC2)cc1,-15%,21µM*,21µM*,i,i,-11%
CC1CCCN(C(=O)Cc2cccc3ccccc23)C1 (configuration not stated),12%,-19%,-26%,i,i,2%
Cc1ccc(NC(=O)CSc2nc(=O)n(CCCN3CCOCC3)c3c2CCCC3)c(C)c1,0%,5%,-7%,i,i,4%
Cc1cc(C)c(CN2CCN(Cc3ccc(C)o3)C(CCO)C2)c(-n2cccn2)c1 (configuration not stated),u,u,23µM*,i,u,u
CCS(=O)(=O)N1CCc2cc(C(=O)Nc3cc([N+](=O)[O-])ccc3C)ccc21,x,u,-23%,i,i,x
CCCCN1C2=NCCCN2c2cc(C)c(C)cc21,3%[9.24 µM],18µM*,23µM*,i,u,-11%

# Compound activity from PubChem BioAssay.
